In PubChem BioAssay AID540326 (Broad Institute, 2011):
The list shows a part of the results. The source made the active and inactive calls.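 How the source made its calls: active means quenching, a falling signal, with AC50 below a set limit tied to the top valid dose (actives reach about 32 µM in these data); inconclusive means no clear call, values can overlap the other calls; inactive means rising signal, and the rest.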

Experiment: DiI-HDL fluorescence quenchers, cell-free, dose response, artefact control for SR-BI HDL uptake inhibitor project, biochemical, cherry-pick samples, plate reader fluorescence (AID 540326)
Conditions: 30 min; series mostly up to 35 µM

CC(=O)OC1C2(CC3N4C(=O)C5(CO)SSC4(CC31O)C(=O)N5C)OC(C)C(C)(C)C2=O (stereo unspecified)
outcome: inactive
